Bioassay records: PubChem, National Center for Advancing Translational Sciences (NCATS)
VP16 counter: Gal4-VP16 reporter inhibition counter-screen | 310,000 tested, 3.5% active | Potency, µM (top dose mostly 53.6 µM), for the others: top-dose activity, negative = inhibition, most hits filed as inhibitors | Drosophila S2 Gal4-VP16 UAS-luciferase, luminescence, 20 h;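 note: Gal4-VP16 expression switched on by copper sulfate through the metallothionein promoter; potency is the fitted concentration of half-maximal effect; nearly all actives have a fitted effect of over 50% in size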
TSHR antag: human thyrotropin receptor antagonism | 330,000 tested, 0.2% active | TSHR-expressing cells, TSH-stimulated cAMP HTRF, 2 h; active compounds read low | AID 504810 | P16473 | activity change, negative = inhibition, % at 11.5 µM;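 active = activity change below a set negative limit, meaning inhibition stronger than a set level, cut at about -70% in these data; inconclusive = activity change between two set negative limits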
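TSHR-expressing cells were treated with compounds, then stimulated with TSH at EC80 (4nM final) for 2 hours at 37 deg C. Cellular cAMP was measured by HTRF competition between lysate cAMP and cAMP-d2 for a cryptate-labelled anti-cAMP antibody.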
RORg inh: ROR gamma (mouse) transcription inhibition; P51450; Drosophila S2 Gal4-RORgamma UAS-luciferase reporter, 20 h; Potency, µM (highest dose often 53.6 µM), for the others: top-dose activity change, negative = inhibition, usual class: inhibitors; 310,000 tested, 5.4% active; AID 2551; note: potency is the fitted concentration of half-maximal effect; nearly all actives have a fitted effect of over 60% in size
Target sequence (P51450 whole entry, looked up, the tested form may be a part): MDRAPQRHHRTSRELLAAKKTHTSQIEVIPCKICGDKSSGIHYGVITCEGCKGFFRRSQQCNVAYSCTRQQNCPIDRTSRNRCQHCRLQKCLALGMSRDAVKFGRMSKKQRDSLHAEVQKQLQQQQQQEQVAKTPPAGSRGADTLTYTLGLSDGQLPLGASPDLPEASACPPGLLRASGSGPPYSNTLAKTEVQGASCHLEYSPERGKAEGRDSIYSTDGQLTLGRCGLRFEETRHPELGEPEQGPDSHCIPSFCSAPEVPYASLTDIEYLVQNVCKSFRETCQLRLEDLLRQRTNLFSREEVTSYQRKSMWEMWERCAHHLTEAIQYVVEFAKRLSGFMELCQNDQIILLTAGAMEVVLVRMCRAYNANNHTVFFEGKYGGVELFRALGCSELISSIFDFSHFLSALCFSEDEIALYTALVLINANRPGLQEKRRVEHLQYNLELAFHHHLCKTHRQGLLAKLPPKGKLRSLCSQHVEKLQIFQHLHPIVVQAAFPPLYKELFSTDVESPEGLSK
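A Gal4/UAS one-hybrid system in insect cells: metallothionein-promoter Gal4–ROR gamma fusion plus Photinus luciferase reporter. Copper sulfate 700 uM final, 20 hr ambient incubation, luminescent detection after 10 min with reagent.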
B2AR arrestin: agonists driving beta-arrestin recruitment to human beta2-adrenergic receptor; P07550; beta-arrestin recruitment to beta2AR, cell-based reporter; Potency, µM (titrated, usually from 46.1 µM), without a hit: at the highest dose activation, hits mostly activators; 330,000 tested, 0.02% active; AID 492947;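 note: potency is the fitted concentration of half-maximal effect; 0% = DMSO controls and full agonism = EC100 isoproterenol or metaproterenol; nearly all actives have a fitted effect of over 65% in size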
ELG1 DNA repair: ELG1-dependent DNA repair inhibition | HEK293T ELG1-luciferase reporter, luminescence, 16 h; DNA damage induced by 5-fluorouridine | Potency, µM (top dose mostly 46.1 µM), without a hit: at the highest dose activity change, negative = inhibition, most hits filed as inhibitors | 330,000 tested, 2.3% active; note: potency is the fitted concentration of half-maximal effect; nearly all actives have a fitted effect of over 55% in size
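Cells (2,000 per well) received 5-fluorouridine plus test compound or DMSO and were incubated 16 hr at 37 °C, 5% CO2. Luciferase activity was read by luminescence 30 min after ONE-Glo addition; signal suppression marked inhibition of damage-induced ELG1 function.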
* marks the source's active call; other numbers are inactive results; ? = inconclusive; / = no result given; [ ] = another dose, or the depositor's remark. Only some compounds are listed: those with a hit (about 7.5% of all), similar ones and a draw of the others. Unless noted, calls come from the whole dose curve; as a rule, active = well fitted curve in the direction sought with a large enough effect; inconclusive = small, poorly fitted or top-dose-only effect, or another doubt; inactive = no such curve, though single readings can be large; an effect the other way counts as inactive or inconclusive. Unless noted, % is set by controls: 0 for no effect and ±100 for the full control effect.

SMILES	VP16 counter	TSHR antag	RORg inh	B2AR arrestin	ELG1 DNA repair
Cc1c(NC(=O)C(C)OC(=O)c2cc(-c3cccc4ccccc34)nc3ccccc23)c(=O)n(-c2ccccc2)n1C (centres undefined)	-12%	-17	?	-1%	?
Nc1ccc(Oc2ccc([N+](=O)[O-])cc2[N+](=O)[O-])cc1	3%	8	8.9µM*	0%	29%
Cc1ccccc1NC(=S)NC(C)CCc1ccccc1 (centres undefined)	3.5µM*	3	4.5µM*	-1%	-15%
CCOC(=O)C1=C(C)C(c2cccc(Oc3ccccc3)c2)NC(=S)N1 (centres undefined)	18µM*	-5	7.1µM*	0%	26µM*
Cc1ccn2cc(CSc3ccccc3)nc2c1	8.9µM*	-9	13µM*	0%	?
O=C(Nc1ccccc1N1CCCCC1)c1cccc([N+](=O)[O-])c1	-3%	-23	11%	0%	-19%
COc1ccccc1C(=O)NNC(=O)C(=O)Nc1ccc(C)cc1	3%	10	11µM*	4%	-5%
Cc1cc(N/N=C/c2ccc(O)cc2O)c2ccccc2n1	?	-23	?	1%	27%
O=C(NCc1ccccn1)c1ccc(Cn2c(=S)[nH]c3ccc(Br)cc3c2=O)cc1	-2%	-2	-2%	0%	-1%
OCc1cccc(Cl)c1Cl	-3%	/	2%	/	/
CC(=O)OCCNc1cc(Sc2nc3ccccc3[nH]2)c2nonc2c1[N+](=O)[O-]	-3%	-88*	9%	-1%	?
C/C(=N\Nc1nc(C)cc(C)n1)c1ccc(C)o1	10µM*	8	7.1µM*	0%	-5%
COc1ccc(OCC(=O)NCCNC(=O)c2ccccn2)cc1	-10%	-18	4%	0%	15%
Cc1nc([N+](=O)[O-])c(Sc2nc3ccccc3[nH]2)n1Cc1ccccc1	?	10	10µM*	0%	?
COc1ccc(-c2nnc(NC(=O)c3cc(Cl)ccc3Cl)o2)cc1	1.4µM*	-5	1.1µM*	0%	-13%
COc1ccc(NC(=O)c2cc(-c3cc(C)cc(C)c3O)n[nH]2)cc1Cl	?	-44	?	0%	21µM*
CC1CC(C)CN(S(=O)(=O)c2ccc(C(=O)Nc3nnc(-c4cccs4)o3)cc2)C1 (centres undefined)	0.5µM*	-23	0.25µM*	-1%	5.8µM*
CCc1ccc(NC(=S)N(CCN2CCCCC2)Cc2ccco2)cc1	?	12	?	-2%	7%
Cc1noc(C)c1C(=O)OCC(=O)c1c[nH]c2ccccc12	20%	-11	26%	0%	33%
N=c1c2c(n(Cc3ccccc3)c3c1CCC3)CCC2	?	9	13%	0%	2.9µM*
CC(C)CNC(=O)/C=C/C=C/c1ccc2c(c1)OCO2	/	10	/	-1%	?
CC(C)Cn1c(SCC(=O)N2CCc3ccccc3C2)nc2cc(Cl)ccc2c1=O	?	-6	?	-1%	18µM*
CC(=O)c1c(C)[nH]c(C(=O)CSc2nnc(-c3ccco3)n2Cc2ccccc2)c1C	22%	-4	?	-1%	?
CCNC(=S)Nc1cc(OCC)c(NC(=O)c2ccco2)cc1OCC	?	15	16µM*	0%	?
Cc1c(C(=O)NCc2ccc(F)cc2)oc2ccc(S(=O)(=O)N3CCOCC3)cc12	13%	-8	32%	0%	?
COc1ccc(OC)c(-n2c(=S)[nH]c3cc(C(=O)N4CCN(c5ccccc5)CC4)ccc3c2=O)c1	-9%	-1	11µM*	-1%	?
